Experimental findings from PubChem BioAssay are described below.

Assay [1] is described as follows: antimalarial activity against Dd2 strain (AID 2302;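 active = growth inhibition above 50% at the single 2 µM test dose, taken to imply half-maximal potency below 2 µM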;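 note: 0% = DMSO untreated growth and 100% = chloroquine plus artemisinin killed control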). The settings on record: P. falciparum Dd2 in RBCs, LDH growth readout, 72 h; at 2 µM; stronger effect = higher value.
Assay [2] can be described thus: HepG2 cytotoxicity, primary screen, cytotoxicity control for P. falciparum antimalarial project, cell-based, ATP luminescence (AID 2303;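 active = inhibition above 50%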;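 note: 0% = DMSO wells and 100% = digitonin-killed cells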). The settings on record: HepG2 viability, 24-48 h, at 10 µM, stronger effect = higher value.
In assay [3] the target is L-lactate dehydrogenase (Plasmodium falciparum (isolate CDC / Honduras)) (UniProt Q27743). Description: PfLDH activity inhibition – cell lysate, 3D7 strain, counter-screen for P. falciparum growth inhibition project (AID 2304).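 Note: 0% = vehicle and 100% = reference inhibitor.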 The settings on record: P. falciparum 3D7 crude extract, LDH APAD/NBT absorbance; at 2 µM; stronger effect = higher value. Background: Counterscreens check selectivity or assay interference.

Assay [4] can be described thus: inhibition of 3D7 malaria parasite growth – strain 3D7 (AID 2306).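 Note: 0% = DMSO wells and 100% = chloroquine plus artemisinin control wells.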 The settings on record: P. falciparum 3D7 erythrocytic growth, LDH absorbance, 72 h; at 2 µM; stronger effect = higher value.
The target of assay [5] is Calcium-dependent protein kinase 1 (Plasmodium falciparum (isolate 3D7)) (UniProt P62344). Briefly: PfCDPK1 kinase inhibitors, biochemical, TCAMS library (AID 1159585; cut-off not given, nearly all actives have IC50 up to about 0.98 µM;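 note: inhibitors leave more ATP so luminescence rises with inhibition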). The settings on record: recombinant PfCDPK1, Kinase-Glo ATP depletion luminescence. A general note: Kinase-Glo measures the ATP left after a reaction by luminescence.
Assay [6] addresses Plasmodium falciparum protein kinase 6 (PK6, PF3D7_1337100) (UniProt Q8IDW1). Description: PfPK6 kinase inhibitors, biochemical, TCAMS library (AID 1159586). The settings on record: recombinant PfPK6, Kinase-Glo ATP depletion luminescence.
Assay [7] has as its target Protein kinase 7 (PK7), Plasmodium falciparum 3D7 (PF3D7_0213400) (UniProt Q7YTF7). Briefly: inhibition of Plasmodium PK7 catalytic activity – biochemical, TCAMS antimalarial set, Kinase-Glo luminescence (AID 1159587). The settings on record: recombinant PfPK7, Kinase-Glo ATP depletion luminescence.
The target in assay [8] is Calcium-dependent protein kinase 4 (Plasmodium falciparum (isolate 3D7)) (UniProt Q8IBS5). Briefly: PfCDPK4 kinase inhibitors, biochemical, TCAMS library (AID 1159588; cut-off not given, nearly all actives have IC50 up to about 0.91 µM). The settings on record: recombinant PfCDPK4, Kinase-Glo ATP depletion luminescence.

Molecules are shown by their SMILES. Values without a mark were called inactive. For some of these results: Potency and affinity values are given separately. Activity calls are given as the source filed them. Unless noted, the rule behind the calls is not given here.

Plasmodium falciparum protein kinase 6 (PK6, PF3D7_1337100), sequence (Q8IDW1 1-305): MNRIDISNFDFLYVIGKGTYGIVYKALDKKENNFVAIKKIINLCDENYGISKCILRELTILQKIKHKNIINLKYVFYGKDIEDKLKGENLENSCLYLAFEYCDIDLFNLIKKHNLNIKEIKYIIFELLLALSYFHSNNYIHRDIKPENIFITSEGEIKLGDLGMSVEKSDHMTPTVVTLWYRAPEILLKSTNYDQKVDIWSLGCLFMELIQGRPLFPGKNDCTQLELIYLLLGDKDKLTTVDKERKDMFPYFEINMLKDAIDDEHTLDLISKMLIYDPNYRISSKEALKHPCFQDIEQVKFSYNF
Calcium-dependent protein kinase 4 (Plasmodium falciparum (isolate 3D7)), sequence (Q8IBS5 whole entry, looked up): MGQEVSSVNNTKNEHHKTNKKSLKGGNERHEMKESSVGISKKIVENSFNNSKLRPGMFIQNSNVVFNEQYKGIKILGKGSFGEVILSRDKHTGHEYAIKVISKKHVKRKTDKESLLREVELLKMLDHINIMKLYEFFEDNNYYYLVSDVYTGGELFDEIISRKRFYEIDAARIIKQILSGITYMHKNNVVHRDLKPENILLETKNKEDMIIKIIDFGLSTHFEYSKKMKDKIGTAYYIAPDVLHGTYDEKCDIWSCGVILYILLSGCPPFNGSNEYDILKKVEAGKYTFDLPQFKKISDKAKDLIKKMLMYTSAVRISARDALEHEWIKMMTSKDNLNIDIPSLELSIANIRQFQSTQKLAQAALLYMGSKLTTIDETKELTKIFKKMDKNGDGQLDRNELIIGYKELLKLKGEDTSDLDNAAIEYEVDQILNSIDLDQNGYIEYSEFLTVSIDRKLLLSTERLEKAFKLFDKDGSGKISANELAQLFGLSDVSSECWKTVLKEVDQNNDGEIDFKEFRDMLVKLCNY
Protein kinase 7 (PK7), Plasmodium falciparum 3D7 (PF3D7_0213400), sequence (Q7YTF7 1-343): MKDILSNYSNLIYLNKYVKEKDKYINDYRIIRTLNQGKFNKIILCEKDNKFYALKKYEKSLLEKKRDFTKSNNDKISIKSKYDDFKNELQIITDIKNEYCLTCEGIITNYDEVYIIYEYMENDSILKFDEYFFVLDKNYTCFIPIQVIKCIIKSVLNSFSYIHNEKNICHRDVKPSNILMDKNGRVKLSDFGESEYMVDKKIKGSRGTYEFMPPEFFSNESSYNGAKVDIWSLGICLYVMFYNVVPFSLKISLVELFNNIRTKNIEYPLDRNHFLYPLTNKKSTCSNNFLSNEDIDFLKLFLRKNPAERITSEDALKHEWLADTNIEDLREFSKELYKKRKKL
L-lactate dehydrogenase (Plasmodium falciparum (isolate CDC / Honduras)), sequence (Q27743 whole entry, looked up): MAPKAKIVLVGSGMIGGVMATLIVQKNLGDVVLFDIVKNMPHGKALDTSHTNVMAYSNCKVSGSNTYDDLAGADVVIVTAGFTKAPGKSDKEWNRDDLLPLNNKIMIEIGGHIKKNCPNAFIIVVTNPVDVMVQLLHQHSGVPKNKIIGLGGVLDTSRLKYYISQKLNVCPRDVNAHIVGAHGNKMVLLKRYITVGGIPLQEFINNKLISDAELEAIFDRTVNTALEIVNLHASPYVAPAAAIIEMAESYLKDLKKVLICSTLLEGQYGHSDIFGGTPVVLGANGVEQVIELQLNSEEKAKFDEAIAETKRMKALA
Calcium-dependent protein kinase 1 (Plasmodium falciparum (isolate 3D7)), sequence (P62344 whole entry, looked up): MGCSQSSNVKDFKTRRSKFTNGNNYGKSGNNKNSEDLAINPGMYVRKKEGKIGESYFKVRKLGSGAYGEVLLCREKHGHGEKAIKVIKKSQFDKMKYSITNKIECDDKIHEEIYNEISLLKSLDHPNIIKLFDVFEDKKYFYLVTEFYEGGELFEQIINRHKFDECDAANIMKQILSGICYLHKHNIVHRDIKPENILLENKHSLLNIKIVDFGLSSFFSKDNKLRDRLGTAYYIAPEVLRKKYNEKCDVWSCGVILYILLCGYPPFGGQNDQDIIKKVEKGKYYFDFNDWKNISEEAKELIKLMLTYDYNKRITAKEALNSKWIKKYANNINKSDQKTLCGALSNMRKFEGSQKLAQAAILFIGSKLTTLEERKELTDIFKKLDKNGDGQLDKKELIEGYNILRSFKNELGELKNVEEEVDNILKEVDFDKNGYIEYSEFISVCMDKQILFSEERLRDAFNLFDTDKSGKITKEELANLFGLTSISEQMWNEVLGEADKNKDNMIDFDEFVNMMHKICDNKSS

What is called inhibition is the relative decrease from the control value, in per cent. Consider `CC(C)COc1ccc(Cl)cc1Cc1ccc(-c2nc3ccc(N4CCN(C)CC4)cc3[nH]2)o1`, for which the values for the growth inhibition in assay [1] and in assay [4] were 41% and 102% (active), respectively. The inhibition in assay [2] was 6%; in assay [3], 0%. Also, the outcome in assay [5], in assay [6], in assay [7] and in assay [8] was inactive.

Take `Clc1ccc2nc(-c3cccnc3)[nH]c2c1`: the growth inhibition was 97% (active) in assay [1] and 92% (active) in assay [4]. In addition, the inhibition in assay [2] is -11%; in assay [3], 2%. For the same molecule, the result in assay [5], in assay [6], in assay [7] and in assay [8] was inactive.

`Cc1nc(N)nc(N)c1CCCOc1cccc(Cl)c1`: the figures for the growth inhibition in assay [1] and in assay [4] were -1% and 96% (active), respectively. The inhibition in assay [2] is 16%; in assay [3], -4%. In addition, the outcome in assay [5], in assay [6], in assay [7] and in assay [8] was inactive.

On to `C=C(C)CSc1nc2c(c(=O)n1CCc1ccccc1)C1(CCCC1)Cc1ccccc1-2`, for which the growth inhibition in assay [1] was 80% (active); in assay [4], 101% (active). Further, the inhibition is 14% in assay [2] and -5% in assay [3]. Also, the result in assay [5], in assay [6], in assay [7] and in assay [8] was inactive.

Turning to `CS(=O)(=O)c1cc2c(Nc3ccc(N4CCOCC4)cc3)c(C(N)=O)cnc2cc1Br`, the growth inhibition in assay [1] is 89% (active); in assay [4], 101% (active). Also, the inhibition was -18% in assay [2] and -2% in assay [3]. Also, the outcome in assay [5], in assay [6], in assay [7] and in assay [8] was inactive.

With `Cc1ccccc1CN1CCCN(Cc2ccc(C(=O)Nc3ccc(C(C)(C)C)cc3)cc2)CC1`, the growth inhibition was 5% in assay [1] and 89% (active) in assay [4]. Moreover, the inhibition in assay [2] is 52% (active); in assay [3], -1%. In addition, the outcome in assay [5], in assay [6], in assay [7] and in assay [8] was inactive.

Regarding `CC1CCc2sc(-c3nnc(SC(C)C(=O)NC4CC4)o3)cc2C1` (stereo not given), the values for the growth inhibition in assay [1] and in assay [4] were 69% (active) and 83% (active), respectively. Moreover, the values for the inhibition in assay [2] and in assay [3] were 5% and -4%, respectively. The result in assay [5], in assay [6], in assay [7] and in assay [8] was inactive.

`CCCC(=O)Nc1ccc(Cl)c(NC(=O)COc2cc(C)ccc2C(C)C)c1`: the growth inhibition in assay [1] is 67% (active); in assay [4], 87% (active). The inhibition in assay [2] is 2%; in assay [3], 0%. Besides, the result in assay [5], in assay [6], in assay [7] and in assay [8] was inactive.

As for `CC(=O)Nc1ccccc1OCc1cc2cc(C(=O)N3CCC(N4C(=O)OCc5ccccc54)CC3)ccc2o1`, the growth inhibition was 98% (active) in assay [1] and 99% (active) in assay [4]. The figures for the inhibition in assay [2] and in assay [3] were 34% and -2%, respectively. For the same molecule, the result in assay [5], in assay [6], in assay [7] and in assay [8] was inactive.

For `Cc1cc(=O)oc2c1ccc1oc(C(O)c3ccc(Cl)cc3)c(C)c12` (stereo not given), the growth inhibition in assay [1] is 96% (active); in assay [4], 95% (active). The inhibition is -7% in assay [2] and 1% in assay [3]. For the same molecule, the outcome in assay [5], in assay [6], in assay [7] and in assay [8] was inactive.

On to `Cc1ccccc1CNc1noc(-c2c(-c3ccccc3)noc2C)n1`, for which the results for the growth inhibition in assay [1] and in assay [4] were 70% (active) and 94% (active), respectively. Further, the inhibition in assay [2] is -4%; in assay [3], -2%. Further, the outcome in assay [5], in assay [6], in assay [7] and in assay [8] was inactive.

As for `Nc1c2c(nc3ccc(C(=O)Nc4ccc(Br)cc4)cc13)CCCC2`, the growth inhibition in assay [1] was 99% (active); in assay [4], 102% (active). Also, the inhibition is 40% in assay [2] and 1% in assay [3]. In addition, the outcome in assay [5], in assay [6], in assay [7] and in assay [8] was inactive.

Turning to `CCC(C)Oc1ccc(CCCON2C(N)=NC(N)=NC2(C)C)cc1` (stereo not given), the growth inhibition in assay [1] is 95% (active); in assay [4], 92% (active). Moreover, the results for the inhibition in assay [2] and in assay [3] were 65% (active) and -8%, respectively. The outcome in assay [5], in assay [6], in assay [7] and in assay [8] was inactive.

In the case of `COc1cc(Br)ccc1N1CCN(CCCCNC(=O)c2ccc(NC(=O)c3ccc(Cl)cc3)cc2)CC1`, the figures for the growth inhibition in assay [1] and in assay [4] were 33% and 96% (active), respectively. In addition, the values for the inhibition in assay [2] and in assay [3] were 55% (active) and 1%, respectively. Also, the outcome in assay [5], in assay [6], in assay [7] and in assay [8] was inactive.

In the case of `CCN(C)CCCn1c(N(C)C)nc2cc(-n3cnc4cc(-c5ccc(Cl)cc5)sc4c3=O)ccc21`, the values for the growth inhibition in assay [1] and in assay [4] were 12% and 80% (active), respectively. Besides, the results for the inhibition in assay [2] and in assay [3] were 83% (active) and 5%, respectively. Moreover, the outcome in assay [5], in assay [6], in assay [7] and in assay [8] was inactive.

`CC1CN(Cc2cccc(F)c2)CCN1c1ccc(NC(=O)c2cccs2)cc1` (stereo not given): the growth inhibition in assay [1] and in assay [4] was 96% (active) in each case. For the same molecule, the inhibition in assay [2] is -1%; in assay [3], -2%. The result in assay [5], in assay [6], in assay [7] and in assay [8] was inactive.

In the case of `COc1ccc2nccc([C@@H](O)CN3CCC(NC(=O)/C=C/c4c[nH]c5c(C)cccc45)CC3)c2c1`, the growth inhibition in assay [1] is 88% (active); in assay [4] it was 101% (active). Further, the values for the inhibition in assay [2] and in assay [3] were 23% and 4%, respectively. Further, the result in assay [5], in assay [6], in assay [7] and in assay [8] was inactive.

For `CCC(C)NC(=O)CN1CN(c2ccccc2)C2(CCN(C(=O)c3ccc(C(C)(C)C)cc3)CC2)C1=O` (stereo not given), the growth inhibition in assay [1] was 100% (active); in assay [4], 101% (active). Moreover, the values for the inhibition in assay [2] and in assay [3] were -6% and -4%, respectively. For the same molecule, the result in assay [5], in assay [6], in assay [7] and in assay [8] was inactive.

Regarding `COc1ccc2nccc([C@@H](O)CN3CCC(NCC(O)Cc4ccccc4)CC3)c2c1` (stereo not given in full), the figures for the growth inhibition in assay [1] and in assay [4] were 6% and 98% (active), respectively. Moreover, the figures for the inhibition in assay [2] and in assay [3] were 5% and -3%, respectively. Further, the outcome in assay [5], in assay [6], in assay [7] and in assay [8] was inactive.

`CCOc1ccc(-c2noc(-c3c[nH]c4ccccc4c3=O)n2)cc1`: the growth inhibition is 93% (active) in assay [1] and 99% (active) in assay [4]. The inhibition was -7% in assay [2] and -3% in assay [3]. In addition, the outcome in assay [5], in assay [6], in assay [7] and in assay [8] was inactive.
